Measurements as given in the supplement of paper PMC10849652.
Targets with a hit are over-represented here; the source holds about 8,800 in all. About 0.5% of all pairs of compound and target were hits. Values without a mark were called inactive.

Legend:
Assay in all cases: log2 fold change, soluble protein after heating vs DMSO (PISA); higher = thermal stabilisation; K562 lysate, 10 uM; active = over 0.2 and 3.5 SD of the protein, either way, in both replicates (recomputed)
vemurafenib = compound: CCCS(=O)(=O)Nc1ccc(F)c(C(=O)c2c[nH]c3ncc(-c4ccc(Cl)cc4)cc23)c1F [vemurafenib]
In short: (§1)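 Soluble protein was defined as the supernatant remaining after 21,000xg for 90 min, following pooling of heated aliquots and adjustment to 0.5% NP-40 at 4°C. Before that, crude K562 extract at 1 mg/mL protein in PBS pH 7.4 with 1 mM MgCl2 was treated with 10 μM compound for 30 min and heated for 3 min across 48°C-58°C. Quantification used TMTpro 16plex LC-MS/MS with channel sums equalised, and values are log-two fold changes in thermal stability relative to solvent controls from duplicates.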

[1] = compound: CCCS(=O)(=O)Nc1ccc(F)c(C(=O)c2c[nH]c3ncc(Cl)cc23)c1F
In short: as §1

barasertib = compound: CCN(CCCOc1ccc2c(Nc3cc(CC(=O)Nc4cccc(F)c4)[nH]n3)ncnc2c1)CCOP(=O)(O)O [barasertib]
In short: as §1

[2] = compound: CC[C@@H]1C(=O)N(C)c2cnc(Nc3ccc(C(=O)NC4CCN(C)CC4)cc3OC)nc2N1C1CCCC1
In short: as §1

volasertib = compound: CC[C@@H]1C(=O)N(C)c2cnc(Nc3ccc(C(=O)N[C@H]4CC[C@H](N5CCN(CC6CC6)CC5)CC4)cc3OC)nc2N1C(C)C [volasertib]
In short: as §1

[3] = compound: CCn1c(C(=O)N(C2CC2)C2CC2)cc2c3c(ncn3C)c(Nc3cc(C)n(C)n3)nc21
In short: as §1

[4] = compound: CCn1cc(-c2ccnc3[nH]c(-c4cccc(CN(C)C)c4)cc23)c(-c2ccc(NC(=O)N(C)C)cc2)n1
In short: as §1

[5] = compound: CN1CCC(CNc2ccc3ncc(-c4cccc(OC(F)(F)F)c4)n3n2)CC1
In short: as §1

saracatinib = compound: CN1CCN(CCOc2cc(OC3CCOCC3)c3c(Nc4c(Cl)ccc5c4OCO5)ncnc3c2)CC1 [saracatinib]
In short: as §1

sotrastaurin = compound: CN1CCN(c2nc(C3=C(c4c[nH]c5ccccc45)C(=O)NC3=O)c3ccccc3n2)CC1 [sotrastaurin]
In short: as §1

alvocidib = compound: CN1CC[C@H](c2c(O)cc(O)c3c(=O)cc(-c4ccccc4Cl)oc23)[C@H](O)C1 [alvocidib]
In short: as §1

Tubastatin A = compound: CN1CCc2c(c3ccccc3n2Cc2ccc(C(=O)NO)cc2)C1 [Tubastatin A]
In short: as §1

[6] = compound: CNC(=O)C1=CC=CC=C1NC2=NC(=NC=C2Cl)NC3=C(C=C(C=C3)N4CCOCC4)OC
In short: as §1

defactinib = compound: CNC(=O)c1ccc(Nc2ncc(C(F)(F)F)c(NCc3nccnc3N(C)S(C)(=O)=O)n2)cc1 [defactinib]
In short: as §1

[7] = compound: CNc1nc(-c2ccc3c(N)n[nH]c3c2)cc(N2C[C@@H](C(=O)NC3CCCCC3)CC[C@H]2C)n1
In short: as §1

encorafenib = compound: COC(=O)N[C@@H](C)CNc1nccc(-c2cn(C(C)C)nc2-c2cc(Cl)cc(NS(C)(=O)=O)c2F)n1 [encorafenib]
In short: as §1

[8] = compound: COC(=O)[C@H](CCSC)NC(=O)C1=C(C=C(C=C1)NC[C@H](CS)N)C2=CC=CC=C2
In short: as §1

alisertib = compound: COc1cc(Nc2ncc3c(n2)-c2ccc(Cl)cc2C(c2c(F)cccc2OC)=NC3)ccc1C(=O)O [alisertib]
In short: as §1

[9] = compound: COc1cc2nc(-c3cc(F)ccc3O)nc(N[C@@H]3CNC[C@H]3C(C)(C)O)c2cc1OC
In short: as §1

gefitinib = compound: COc1cc2ncnc(Nc3ccc(F)c(Cl)c3)c2cc1OCCCN1CCOCC1 [gefitinib]
In short: as §1

UniProt Q6P1M0, sequence (Q6P1M0 whole entry, looked up): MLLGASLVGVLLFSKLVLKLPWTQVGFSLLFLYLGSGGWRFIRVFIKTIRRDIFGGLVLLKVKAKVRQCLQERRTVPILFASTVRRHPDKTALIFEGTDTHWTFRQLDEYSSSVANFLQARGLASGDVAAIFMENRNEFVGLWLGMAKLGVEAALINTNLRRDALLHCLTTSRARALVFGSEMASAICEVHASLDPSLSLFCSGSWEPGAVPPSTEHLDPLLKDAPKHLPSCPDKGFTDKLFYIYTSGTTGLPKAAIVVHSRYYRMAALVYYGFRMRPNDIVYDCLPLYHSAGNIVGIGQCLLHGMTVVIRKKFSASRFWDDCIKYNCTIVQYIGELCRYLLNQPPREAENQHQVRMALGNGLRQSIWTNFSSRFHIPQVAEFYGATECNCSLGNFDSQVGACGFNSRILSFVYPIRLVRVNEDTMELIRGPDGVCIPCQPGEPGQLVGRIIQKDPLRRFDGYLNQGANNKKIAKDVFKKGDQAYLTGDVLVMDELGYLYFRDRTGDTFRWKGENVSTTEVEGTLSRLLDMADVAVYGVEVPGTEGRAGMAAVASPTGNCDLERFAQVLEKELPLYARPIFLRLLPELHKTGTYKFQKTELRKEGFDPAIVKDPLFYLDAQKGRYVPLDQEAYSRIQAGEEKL
UniProt P05455, sequence (P05455 whole entry, looked up): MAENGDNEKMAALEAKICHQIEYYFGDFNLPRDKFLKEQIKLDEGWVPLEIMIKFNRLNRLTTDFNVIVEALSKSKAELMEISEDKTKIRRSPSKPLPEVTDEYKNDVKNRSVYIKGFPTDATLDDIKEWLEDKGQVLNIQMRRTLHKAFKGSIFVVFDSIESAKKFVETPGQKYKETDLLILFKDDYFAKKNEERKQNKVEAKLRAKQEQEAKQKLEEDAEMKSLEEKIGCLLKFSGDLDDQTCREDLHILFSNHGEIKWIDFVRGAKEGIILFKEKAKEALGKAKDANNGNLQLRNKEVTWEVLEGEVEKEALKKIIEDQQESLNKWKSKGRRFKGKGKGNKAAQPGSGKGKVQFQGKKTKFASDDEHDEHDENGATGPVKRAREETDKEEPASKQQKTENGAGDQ
UniProt Q86XZ4, sequence (Q86XZ4 whole entry, looked up): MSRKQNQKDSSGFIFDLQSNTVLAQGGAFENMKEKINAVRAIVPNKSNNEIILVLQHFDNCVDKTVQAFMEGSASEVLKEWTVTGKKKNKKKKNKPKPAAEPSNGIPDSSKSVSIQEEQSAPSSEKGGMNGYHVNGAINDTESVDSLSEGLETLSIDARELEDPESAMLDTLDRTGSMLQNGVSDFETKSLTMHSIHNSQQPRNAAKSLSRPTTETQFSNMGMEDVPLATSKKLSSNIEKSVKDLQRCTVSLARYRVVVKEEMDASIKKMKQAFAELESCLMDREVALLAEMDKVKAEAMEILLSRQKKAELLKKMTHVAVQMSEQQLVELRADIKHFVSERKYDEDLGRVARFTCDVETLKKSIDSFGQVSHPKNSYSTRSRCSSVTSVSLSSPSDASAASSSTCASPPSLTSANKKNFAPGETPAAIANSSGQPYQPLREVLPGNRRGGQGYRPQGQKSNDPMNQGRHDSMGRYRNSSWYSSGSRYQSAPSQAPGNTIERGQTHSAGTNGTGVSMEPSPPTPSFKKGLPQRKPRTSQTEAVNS
UniProt O14975, sequence (O14975 whole entry, looked up): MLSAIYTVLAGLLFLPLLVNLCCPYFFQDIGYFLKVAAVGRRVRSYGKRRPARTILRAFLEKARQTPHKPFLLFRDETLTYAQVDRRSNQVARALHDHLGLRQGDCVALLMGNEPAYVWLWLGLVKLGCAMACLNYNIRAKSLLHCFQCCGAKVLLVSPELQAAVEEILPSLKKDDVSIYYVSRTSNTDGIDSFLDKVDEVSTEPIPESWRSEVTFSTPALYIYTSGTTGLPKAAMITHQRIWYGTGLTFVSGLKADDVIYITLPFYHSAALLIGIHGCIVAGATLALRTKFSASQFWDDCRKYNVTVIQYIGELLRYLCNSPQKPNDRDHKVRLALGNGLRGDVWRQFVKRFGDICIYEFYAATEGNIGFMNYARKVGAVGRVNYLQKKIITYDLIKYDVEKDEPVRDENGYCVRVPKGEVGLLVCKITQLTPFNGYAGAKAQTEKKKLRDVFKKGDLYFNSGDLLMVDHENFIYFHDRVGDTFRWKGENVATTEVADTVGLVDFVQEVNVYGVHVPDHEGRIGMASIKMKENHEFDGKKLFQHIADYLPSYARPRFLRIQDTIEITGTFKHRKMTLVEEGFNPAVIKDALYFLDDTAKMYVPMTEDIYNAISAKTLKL
UniProt Q96DW6, sequence (Q96DW6 whole entry, looked up): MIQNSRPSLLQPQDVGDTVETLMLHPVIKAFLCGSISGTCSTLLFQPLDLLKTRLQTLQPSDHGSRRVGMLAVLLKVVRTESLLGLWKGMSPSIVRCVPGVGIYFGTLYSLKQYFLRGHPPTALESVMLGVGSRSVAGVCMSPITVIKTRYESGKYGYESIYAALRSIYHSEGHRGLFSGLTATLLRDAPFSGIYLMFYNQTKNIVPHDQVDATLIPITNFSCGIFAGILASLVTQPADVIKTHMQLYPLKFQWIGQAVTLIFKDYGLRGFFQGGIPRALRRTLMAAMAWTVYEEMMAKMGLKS
UniProt Q16629, sequence (Q16629 whole entry, looked up): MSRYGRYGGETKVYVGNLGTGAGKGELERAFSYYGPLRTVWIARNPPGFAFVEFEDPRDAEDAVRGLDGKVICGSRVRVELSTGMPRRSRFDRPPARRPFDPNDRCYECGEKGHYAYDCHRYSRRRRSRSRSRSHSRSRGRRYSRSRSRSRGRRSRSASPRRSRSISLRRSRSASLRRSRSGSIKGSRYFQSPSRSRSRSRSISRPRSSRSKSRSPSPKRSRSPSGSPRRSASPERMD
UniProt Q9UPR3, sequence (Q9UPR3 whole entry, looked up): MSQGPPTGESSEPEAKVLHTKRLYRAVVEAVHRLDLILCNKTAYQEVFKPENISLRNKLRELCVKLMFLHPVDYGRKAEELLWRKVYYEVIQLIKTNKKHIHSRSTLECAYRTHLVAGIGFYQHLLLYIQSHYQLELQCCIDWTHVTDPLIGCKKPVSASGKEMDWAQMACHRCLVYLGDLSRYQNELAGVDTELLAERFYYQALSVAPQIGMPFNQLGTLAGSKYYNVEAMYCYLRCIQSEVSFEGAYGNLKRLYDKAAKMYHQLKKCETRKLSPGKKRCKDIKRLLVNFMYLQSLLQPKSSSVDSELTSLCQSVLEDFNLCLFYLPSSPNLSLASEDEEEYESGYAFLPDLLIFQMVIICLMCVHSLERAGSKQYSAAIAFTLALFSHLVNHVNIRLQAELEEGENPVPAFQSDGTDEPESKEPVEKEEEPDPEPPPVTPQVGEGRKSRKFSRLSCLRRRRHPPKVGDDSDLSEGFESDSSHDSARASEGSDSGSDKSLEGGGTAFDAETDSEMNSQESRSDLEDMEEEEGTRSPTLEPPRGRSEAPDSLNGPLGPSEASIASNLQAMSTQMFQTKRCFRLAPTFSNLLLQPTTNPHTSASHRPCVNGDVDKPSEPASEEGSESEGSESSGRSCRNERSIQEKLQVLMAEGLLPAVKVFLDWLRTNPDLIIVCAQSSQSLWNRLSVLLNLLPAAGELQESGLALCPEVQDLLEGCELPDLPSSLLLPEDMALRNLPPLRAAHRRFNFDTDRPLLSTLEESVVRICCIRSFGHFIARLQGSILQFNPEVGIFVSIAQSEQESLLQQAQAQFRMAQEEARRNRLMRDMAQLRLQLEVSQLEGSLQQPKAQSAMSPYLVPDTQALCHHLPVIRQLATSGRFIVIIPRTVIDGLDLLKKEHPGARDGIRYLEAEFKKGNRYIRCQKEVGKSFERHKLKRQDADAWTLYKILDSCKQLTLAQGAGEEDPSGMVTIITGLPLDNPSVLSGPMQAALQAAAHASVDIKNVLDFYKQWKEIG
UniProt Q9UNE7, sequence (Q9UNE7 whole entry, looked up): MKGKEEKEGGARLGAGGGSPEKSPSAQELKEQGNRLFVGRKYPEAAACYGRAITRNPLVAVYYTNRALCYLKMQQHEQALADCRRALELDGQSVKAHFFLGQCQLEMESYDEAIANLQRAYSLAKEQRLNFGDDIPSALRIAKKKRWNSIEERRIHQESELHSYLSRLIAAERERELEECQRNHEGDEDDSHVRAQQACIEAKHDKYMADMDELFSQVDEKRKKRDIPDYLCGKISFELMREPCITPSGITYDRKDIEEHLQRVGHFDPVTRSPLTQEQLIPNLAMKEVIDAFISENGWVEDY
UniProt Q7KZF4, sequence (Q7KZF4 whole entry, looked up): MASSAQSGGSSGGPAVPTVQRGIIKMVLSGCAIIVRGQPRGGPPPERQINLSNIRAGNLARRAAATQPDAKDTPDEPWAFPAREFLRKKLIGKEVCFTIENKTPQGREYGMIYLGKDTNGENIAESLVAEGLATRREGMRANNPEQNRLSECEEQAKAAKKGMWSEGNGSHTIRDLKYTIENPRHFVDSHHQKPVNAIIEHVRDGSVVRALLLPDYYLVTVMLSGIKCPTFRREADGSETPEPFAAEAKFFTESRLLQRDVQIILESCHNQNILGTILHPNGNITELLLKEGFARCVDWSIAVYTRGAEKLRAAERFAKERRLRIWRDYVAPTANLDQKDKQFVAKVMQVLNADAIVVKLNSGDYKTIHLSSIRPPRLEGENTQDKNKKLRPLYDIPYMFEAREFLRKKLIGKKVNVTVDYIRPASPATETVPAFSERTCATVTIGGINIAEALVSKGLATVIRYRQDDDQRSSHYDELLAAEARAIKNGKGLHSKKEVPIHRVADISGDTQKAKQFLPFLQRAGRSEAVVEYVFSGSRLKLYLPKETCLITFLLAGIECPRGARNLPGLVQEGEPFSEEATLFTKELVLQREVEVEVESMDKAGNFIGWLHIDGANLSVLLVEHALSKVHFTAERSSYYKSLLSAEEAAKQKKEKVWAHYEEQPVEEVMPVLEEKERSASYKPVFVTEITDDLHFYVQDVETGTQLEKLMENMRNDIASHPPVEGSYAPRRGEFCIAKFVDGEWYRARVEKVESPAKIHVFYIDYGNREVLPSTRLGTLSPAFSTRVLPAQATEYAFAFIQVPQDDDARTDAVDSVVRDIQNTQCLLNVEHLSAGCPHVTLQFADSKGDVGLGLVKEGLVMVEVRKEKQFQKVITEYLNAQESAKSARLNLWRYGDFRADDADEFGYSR

Row | Target | log2 fold change (vemurafenib) | log2 fold change [1] | log2 fold change (barasertib) | log2 fold change [2] | log2 fold change (volasertib) | log2 fold change [3] | log2 fold change [4] | log2 fold change [5] | log2 fold change (saracatinib) | log2 fold change (sotrastaurin) | log2 fold change (alvocidib) | log2 fold change (Tubastatin A) | log2 fold change [6] | log2 fold change (defactinib) | log2 fold change [7] | log2 fold change (encorafenib) | log2 fold change [8] | log2 fold change (alisertib) | log2 fold change [9] | log2 fold change (gefitinib)
1 | STUB1 (UniProt Q9UNE7) | 0.01 | 0.02 | -0.007 | -0.072 | -0.051 | 0.018 | -0.015 | -0.03 | 0.006 | 0.004 | -0.012 | -0.193 | 0.003 | -0.029 | 0.026 | -0.025 | 0.135 | 0.003 | 0.007 | -0.003
2 | SMAD9 (UniProt O15198) | -0.045 | -0.003 | 0.032 | -0.011 | 0.024 | 0.111 | 0.021 | 0.048 | 0.08 | 0.007 | 0.008 | -0.075 | 0.089 | -0.081 | 0.011 | 0.014 | -0.014 | 0.052 | 0.047 | -0.028
3 | SHCBP1 (UniProt Q8NEM2) | -0.016 | 0.003 | 0.041 | -0.041 | -0.044 | 0.027 | -0.091 | 0.022 | 0.027 | 0.019 | 0.001 | -0.122 | -0.043 | 0.012 | -0.084 | 0.049 | -0.003 | 0.088 | -0.015 | 0.055
4 | SPATS2 (UniProt Q86XZ4) | -0.013 | 0.032 | 0.071 | -0.175 | -0.041 | 0.128 | 0.144 | 0.038 | -0.12 | 0.031 | 0.039 | -0.075 | 0.019 | 0.353 | 0.036 | 0.066 | -0.195 | -0.015 | -0.047 | 0
5 | SSB (UniProt P05455) | -0.004 | -0.02 | -0.001 | -0.011 | 0.011 | 0.002 | 0.011 | -0.021 | -0.015 | -0.016 | 0.057 | 0.018 | -0.02 | -0.019 | -0.015 | -0.029 | 0.022 | -0.003 | 0.002 | -0.008
6 | SFN (UniProt P31947) | -0.038 | 0.003 | -0.025 | 0.006 | 0.029 | 0.023 | 0.521 (active) | -0.084 | -0.003 | -0.01 | 0.05 | 0.054 | -0.009 | 0.052 | -0.017 | -0.024 | 0.065 | 0.076 | 0.008 | -0.008
7 | SYNE2 isoform 2 (UniProt Q8WXH0) | 0.009 | 0.005 | 0.085 | 0.004 | 0.065 | -0.042 | -0.966 (active) | 0.371 | -0.054 | 0.035 | -0.415 | 0.143 | -0.117 | -0.139 | -0.003 | -0.036 | 0.004 | 0.037 | 0.034 | -0.059
8 | SLC25A38 (UniProt Q96DW6) | 0.037 | 0.013 | -0.005 | 0.209 | 0.012 | 0.015 | -0.055 | 0.067 | -0.127 | 0.07 | -0.062 | 0.014 | -0.049 | 0.074 | 0.06 | -0.038 | 0.321 | 0.044 | 0.097 | 0.094
9 | SLC27A4 (UniProt Q6P1M0) | -0.042 | 0.127 | -0.015 | -0.028 | -0.106 | 0 | -0.066 | -0.008 | -0.023 | 0.083 | -0.019 | -0.021 | -0.009 | -0.157 | -0.062 | 0.135 | 0.006 | 0.039 | 0.062 | -0.067
10 | TADA3 (UniProt O75528) | -0.007 | 0.004 | 0.002 | 0.008 | -0.006 | -0.022 | -0.122 | 0.006 | -0.017 | -0.012 | 0.001 | -0.04 | 0.044 | -0.007 | 0.06 | 0.029 | -0.024 | 0 | 0.001 | 0.03
11 | SMG5 (UniProt Q9UPR3) | 0.009 | 0.048 | 0.047 | 0.029 | -0.006 | 0.068 | 0.038 | -0.004 | 0.05 | -0.024 | 0.086 | -0.075 | 0.014 | 0.04 | -0.037 | 0.067 | 0.058 | 0.04 | 0.004 | 0.028
12 | SLC27A2 (UniProt O14975) | 0.089 | 0.009 | 0.029 | -0.033 | -0.084 | -0.063 | -0.024 | 0.082 | -0.021 | 0.159 | 0.005 | -0.009 | 0.216 | -0.044 | 0.172 | 0.063 | 0.019 | 0.002 | 0.017 | -0.089
13 | SND1 (UniProt Q7KZF4) | 0.024 | 0.017 | 0.021 | -0.099 | -0.084 | 0.037 | 0.058 | -0.078 | 0.014 | 0.031 | 0.009 | -0.121 | 0.015 | 0.019 | -0.019 | -0.019 | 0.195 | 0.026 | -0.004 | -0.017
14 | SPAG5 (UniProt Q96R06) | -0.007 | 0.04 | 0.025 | -0.016 | -0.004 | -0.01 | -0.004 | -0.174 | 0.004 | 0.009 | -0.019 | -0.119 | 0.031 | 0.008 | 0.003 | 0.071 | -0.081 | -0.01 | -0.017 | 0.019
15 | SRSF7 (UniProt Q16629) | 0.012 | 0.03 | -0.057 | -0.007 | 0.012 | 0.017 | -0.034 | 0.193 | -0.008 | 0.028 | -0.2 | -0.005 | -0.057 | -0.06 | 0.051 | 0.032 | 0.049 | 0.006 | 0.038 | 0.067
16 | SH3BGRL2 (UniProt Q9UJC5) | -0.013 | 0.021 | 0.022 | 0.076 | 0.006 | -0.007 | 0.387 (active) | -0.052 | 0.014 | 0.002 | 0.067 | 0.031 | 0.05 | 0.039 | 0.061 | -0.066 | 0.027 | -0.013 | -0.001 | -0.001
